Source: PubChem
CYP2C9 activ: human CYP2C9 activators, primary screen, biochemical, luminescence. Cytochrome P450 2C9 (Homo sapiens), P11712. recombinant CYP2C9, luciferin-H conversion; active compounds read high; factor 1 = untreated enzyme, 0 = blocked. activation factor at 5 µM. hit rate 1.4% among 96,000. AID 1024, 2008;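 active = activation factor of 2 or more for CYP2C9 at a 5 µM dose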
Target sequence (P11712 whole entry, looked up): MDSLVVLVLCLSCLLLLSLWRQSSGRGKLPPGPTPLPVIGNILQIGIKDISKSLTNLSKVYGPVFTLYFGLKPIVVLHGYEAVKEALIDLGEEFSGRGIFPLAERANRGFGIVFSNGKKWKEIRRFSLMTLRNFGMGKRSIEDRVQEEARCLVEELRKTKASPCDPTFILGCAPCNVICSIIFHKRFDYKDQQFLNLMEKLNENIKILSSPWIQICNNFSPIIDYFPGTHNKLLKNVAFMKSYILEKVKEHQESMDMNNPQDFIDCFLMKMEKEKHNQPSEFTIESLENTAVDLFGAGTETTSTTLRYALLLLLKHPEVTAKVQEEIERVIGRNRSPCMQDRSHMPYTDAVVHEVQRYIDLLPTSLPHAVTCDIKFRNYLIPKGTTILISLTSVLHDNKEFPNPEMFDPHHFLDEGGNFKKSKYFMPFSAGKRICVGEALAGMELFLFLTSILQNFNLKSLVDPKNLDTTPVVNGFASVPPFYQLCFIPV
CYP2C19 act: human CYP2C19 activators, primary screen, biochemical, luminescence; recombinant CYP2C19, luciferin-H EGE luminescence; active compounds read high; 0 = fully inhibited enzyme, 1 = untreated enzyme; activation factor at 5 µM; 96,000 tested, under 10 active; AID 1025, 2008;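 active = activation factor of at least 2 at 5 µM in the primary screen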
CYP2C19 inhib: blockers of cytochrome P450 2C19 activity – biochemical, luminescence, ADME assay, primary screen; hit rate 21% among 96,000; inhibition, % at 5 µM; CYP2C19 Supersomes, luciferin-H EGE luminescence, 30 min; P33261;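 active = CYP2C19 inhibition above a set limit at 5 µM in the primary screen, cut at about 50% in these data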
PostGolgi ctrl: growth inhibition of yeast control strain, primary screen, counter-screen for post-Golgi transport modulator project; efflux-deficient yeast background strain, growth absorbance A615, 16 h; inhibition, % at 10 µM; hit rate 5% among 98,000; AID 738, 2007
CYP2C9 inhib: blockers of cytochrome P450 2C9 activity – biochemical, luminescence, ADME assay, primary screen | CYP2C9 Supersomes, luciferin-H conversion | inhibition, % at 5 µM | hit rate 20% among 96,000;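 active = blocking of liver enzyme CYP2C9 beyond about 50% at 5 µM, limit read from the data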
PostGolgi yeast: phenotypic screen on post-Golgi transport, primary screen; post-Golgi transport phenotypic cell assay; inhibition, % at 10 µM; AID 739, 2007; hit rate 0.9% among 98,000;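 also: yeast cells grown in 1536-well plates; yeast grown about 18 h at 30C before absorbance read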
Large screens that a line does not name were inactive. Rows were chosen to be rich in hits. Some 32% of all compounds tested hit in one or more screens of this group. Rule as the data show it, unless noted: active = inhibition above about 30%; inactive = the rest.

Cc1ccc(N(C(=O)c2ccc3c(c2)OCO3)C2C=CS(=O)(=O)C2)cc1 (stereo not given)	none
COC(=O)c1ccccc1NS(=O)(=O)c1cn(C)c(=O)n(C)c1=O	none
O=C(CCS(=O)(=O)c1cccs1)N1CCN(c2ccc(F)cc2)CC1	CYP2C19 inhib 72
C=CCn1c(-c2cccc(Cl)c2)n[nH]c1=S	none
CCCSc1nnc2n(C)c(=O)c3c4c(sc3n12)CCC4	CYP2C19 inhib 53, CYP2C9 inhib 61
COc1cc(/C=N/NC(N)=S)ccc1OC(=O)c1ccc(C)cc1	PostGolgi ctrl 52
Cc1cccc(C)c1NC(=O)C1CCCN(CCCc2ccccc2)C1 (stereo not given)	none
NC(=O)CSc1nnc2n(-c3ccccc3)c(=O)c3c4c(sc3n12)CCCCC4	none
c1ccc2c3nnc4n(c-3nc2c1)CCCS4	none
CCc1nnc(NC(=O)CSc2nnc(Cc3ccc(OC)cc3)o2)s1	CYP2C9 inhib 53
CCc1nc2ccc(C(=O)NCc3ccco3)cc2nc1CC	none
O=C(Nc1ccc(Oc2ccc(NC(=O)C3CCCO3)cc2)cc1)C1CCCO1 (stereo not given)	CYP2C9 inhib 54
COC(=O)COc1ccc(S(=O)(=O)NCc2ccncc2)cc1	CYP2C19 inhib 99, CYP2C9 inhib 70
CCOC(=O)C1=C(C)N(Cc2ccccc2)C(=O)NC1c1ccc(OC)cc1 (stereo not given)	none (no result: CYP2C9 activ, CYP2C19 act, CYP2C19 inhib, CYP2C9 inhib)
CCOC(=O)N1CCC(NC(=O)C2CCCCN2S(=O)(=O)c2ccc(F)cc2)CC1 (stereo not given)	none
COc1ccc(C(=O)c2nc3c(n2O)CCCC3)cc1OC	none
O=C(NCC1CCCO1)c1cnn2c1NC(c1ccccc1)CC2C(F)(F)F (stereo not given)	none
Cc1ccc(N2CC(C(=O)Nc3cc(C)ccc3F)CC2=O)cc1 (stereo not given)	CYP2C19 inhib 75, CYP2C9 inhib 90
c1ccc(-c2ccnc3nc(N4CCN(c5ccccc5)CC4)nn23)cc1	none
O=C(NC1CCCCCCC1)C1CCN(S(=O)(=O)N2CCCC2)CC1	none
CCCC1CC(=O)OC1(C)C(=O)CSc1n[nH]c(-c2ccccc2)n1 (stereo not given)	none
C=CCn1c(SCC(=O)Nc2ccc3c(c2)OCO3)nnc1-c1ccccc1O	none
CN(C)Cc1cc(CCNC(=O)c2ccc(Cl)cc2)ccc1O	none
O=C(O)c1cccc(S(=O)(=O)NCC2CCCO2)c1 (stereo not given)	none
CC(=O)c1c(C)[nH]c(C(=O)Nc2cccnc2)c1C	CYP2C9 inhib 52.2
Nc1c(C(=O)c2ccccc2)oc2ccc(Br)cc12	CYP2C19 inhib 70
COc1ccc2[nH]c(C)c(CCN(Cc3cccs3)C(=S)Nc3cccc(F)c3)c2c1	CYP2C19 inhib 78, CYP2C9 inhib 98
CC(C)CN1C(=O)NC(NC(=O)c2ccco2)(C(F)(F)F)C1=O (stereo not given)	CYP2C19 inhib 56
COc1ccc2[nH]c(=O)c(CN(Cc3nnnn3Cc3ccco3)C3CCCCC3)cc2c1	CYP2C19 inhib 89, CYP2C9 inhib 75
Cc1c(C)c2cc(Cl)c(OCc3nn[nH]n3)cc2oc1=O	CYP2C19 inhib 92, CYP2C9 inhib 94
CCOC(=O)N1CCC(Nc2c(NCCCOC)c(=O)c2=O)CC1	PostGolgi ctrl 47
CCOC(=O)/C=C1\NC(=O)C(C)S1 (stereo not given)	CYP2C9 activ 2.1
CSC(=NC1CCCCC1)NS(=O)(=O)c1ccccc1	CYP2C19 inhib 80
O=C(CCl)c1ccc(Cc2ncc(C(F)(F)F)cc2Cl)s1	PostGolgi yeast 86
Cc1cc(C)n2c(Nc3ccc4c(c3)OCCO4)c(-c3ccc(C)o3)nc2n1	none
Cc1ccnc(NC(=O)CCC2COc3ccccc3O2)c1 (stereo not given)	CYP2C19 inhib 82, CYP2C9 inhib 55
C=CCc1ccccc1OCC(O)CN1CCN(c2ccc(OC)cc2)CC1 (stereo not given)	CYP2C19 inhib 50.5
O=C(O)C(c1ccccc1)N1CCCC1 (stereo not given)	none (no result: CYP2C9 activ, CYP2C19 act, CYP2C19 inhib, CYP2C9 inhib)
O=C(OCC1CC(c2ccccn2)=NO1)c1ccc(Br)cc1 (stereo not given)	CYP2C19 inhib 77, CYP2C9 inhib 82
Cc1ccc(NC(=O)/C(=C\c2cccc([N+](=O)[O-])c2)NC(=O)c2cccs2)cc1	none
Clc1ccc(Cc2noc(-c3cccs3)n2)cc1	none
O=c1oc2ccccc2cc1-c1csc(Cc2nc(-c3ccc(Br)cc3)cs2)n1	CYP2C19 inhib 61, CYP2C9 inhib 70
CCCC(=O)C1=C(O)C(C(=O)OC)C(C)(C)CC1=Nc1ccncc1 (stereo not given)	CYP2C19 inhib 89.7, CYP2C9 inhib 60.7
O=CN1CC(=O)N(c2ccccc2)c2c([nH]c3ccccc23)C1	CYP2C19 inhib 79
O=C(CCCOc1ccc(Cl)cc1)Nc1nncs1	CYP2C19 inhib 68.1, CYP2C9 inhib 68.3
CCN(CC)C(=O)CSc1nnc(-c2ccc(F)cc2)n1N	none
Cc1cccc(C)c1OC(=O)CSc1nnc(-c2ccccc2O)o1	CYP2C19 inhib 75, CYP2C9 inhib 67
Cc1cc(N2CCOCC2)nc2cc(O)ccc12	none (no result: CYP2C9 activ, CYP2C19 act, CYP2C19 inhib, CYP2C9 inhib)
CCc1c(C)sc(NC(=O)c2cc(-c3ccc(O)cc3)on2)c1C#N	CYP2C9 activ 2.1
CC1(C)CC(=O)C(C=Nc2ccc3cn[nH]c3c2)=C(O)C1	CYP2C19 inhib 54
O=C(CS(=O)(=O)c1cccc(Cl)c1)Nc1ccccc1Cl	CYP2C19 inhib 77.6
COc1ccccc1C(=O)Nc1ccc(S(=O)(=O)Nc2cc(C)on2)cc1	none
Cc1cc(Cn2ccnc2)c(C)cc1Cn1ccnc1	CYP2C19 inhib 97, CYP2C9 inhib 95
CC(Oc1ccc(Cl)cc1)C(=O)NCCCn1ccnc1 (stereo not given)	CYP2C19 inhib 100, CYP2C9 inhib 89
Cc1ccc(NC(=O)CCC(=O)NCCO)cc1	none
Nc1nc(NCc2ccccc2)nc(Nc2ccc(F)cc2)c1[N+](=O)[O-]	none
Cc1cc(SCc2cc(=O)[nH]c3ccccc23)nc2ccccc12	none
CNc1nc(C)c(C(C)=O)cc1C#N	none
CCOc1cc(CNc2ccc3c(c2)CCC3)ccc1OC	CYP2C19 inhib 56
CCOC(=O)CSc1nnc(CNc2ccccc2Cl)n1-c1ccccc1	none
COc1ccccc1N(Cc1cc2cccc(C)c2[nH]c1=O)C(=O)C(C)C	none (no result: PostGolgi ctrl, PostGolgi yeast)
O=C1CS/C(=C\S(=O)(=O)c2ccc(Cl)cc2)N1	CYP2C9 inhib 57
CC(=O)OC1=C(C#N)Cn2ccc3cccc1c32	none
